Measurements reported in PubChem BioAssay (NCATS).
Inconclusive results are not listed. Active and inactive are the calls of the source. Calls come from the whole dose curve; as a rule, active = well fitted inhibition curve with a large enough effect; inconclusive = small, poorly fitted or top-dose-only effect; inactive = flat fitted curve, though single readings scatter.

experiment: qHTS to identify inhibitors of the type 1 interferon - major histocompatibility complex class I in skeletal muscle: primary screen against the NCATS Pharmaceutical Collection (AID 1347407); details: human skeletal muscle cells, IFN-b-induced MHC-I HiBiT luminescence, 24 h; series mostly up to 45.9 µM; activity change, negative = inhibition: at the top concentration
Method in brief: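 Immortalized human myoblasts (C25cl48) with HiBiT knocked into endogenous HLA-B*08:01 were stimulated with 4 ng/ml IFN-beta and treated with compounds (8-point, 1:5, top 46 uM final) for 24 h at 37 C; HiBiT lytic luminescence read.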
% is set by controls: 0 for no effect and ±100 for the full control effect.

Row | Compound | activity change, negative = inhibition
1 | CCOC(=O)c1ncn2c1CN(C)C(=O)c1c(I)cccc1-2 | -0.259% (inactive)
2 | CCCOC(=O)Cc1ccc(OCC(=O)N(CC)CC)c(OC)c1 | -20.7% (inactive)
3 | CN1[C@@H]2CC[C@H]1CC(OC(=O)c1cc(Cl)cc(Cl)c1)C2 (stereo partly drawn) | -7.64% (inactive)
4 | COc1ccc(OC)c(CC(C)N)c1 (stereo not drawn) | -16% [at 92.2 µM] (inactive)
5 | CC(C)[N+](C)(CCC(C(N)=O)(c1ccccc1)c1ccccc1)C(C)C | -6.48% (inactive)
6 | CCOC(C(=O)OCCN(C)C)(c1ccccc1)c1ccccc1 | 31.5% (inactive)
7 | Cc1nnc2n1-c1sc(CCC(=O)N3CCOCC3)cc1C(c1ccccc1Cl)=NC2 | -4.21% (inactive)
8 | COc1cc(CC(C)N)c(OC)cc1Br (stereo not drawn) | -11.2% [at 92.2 µM] (inactive)
9 | CC(C)(C)OC(=O)c1ncn2c1[C@@H]1CCCN1C(=O)c1c(Br)cccc1-2 | -0.341% (inactive)
10 | COP(=S)(OC)Oc1ccc(S(N)(=O)=O)cc1 | 26.5% (inactive)
11 | ClCCCN1CCN(c2cccc(Cl)c2)CC1 | 0.567% (inactive)
12 | CNC(C)Cc1ccc2c(c1)OCO2 (stereo not drawn) | -0.845% [at 92.2 µM] (inactive)
13 | O=C(O)Cc1ccccc1 | -6.14% (inactive)
